The nature of the test: spectral interference with molecular beacon fluorescence, dose response, artefact control for DNMT1 inhibitor project, biochemical, fluorescent molecular beacon (AID 602382). As to conditions: spectral interference counter-screen.

The other results are listed elsewhere or left out. A number with no mark means an inactive call. No rule for the calls is given here. Some results are limits rather than exact numbers.

In the case of `Cc1c(C(=O)O)cccc1-n1c(C)cc(/C=C2\C(=O)NC(=O)N(c3ccc4c(c3)OCO4)C2=O)c1C`, the IC50 is greater than 99 µM.

The values above are taken from PubChem BioAssay AID602382 (Sanford-Burnham Center for Chemical Genomics, 2012).
